Data: PubChem BioAssay (Tox21)
Results filed as inconclusive are left out. A call without a number means that no potency is given here. Active and inactive are the calls of the source. Calls follow the shape of the dose curve; as a rule, active = well fitted cell-killing curve with a large enough effect in the repeat runs; inconclusive = weak or mixed curves, or effect the other way; inactive = flat fitted curve, though single readings scatter.

Assay: Nuclear factor erythroid 2-related factor 2/antioxidant responsive element (Nrf2/ARE) small molecule agonists: qHTS cell viability counter screen in human keratinocytes (AID 1919968); also: nearly all actives have a fitted effect of over 55% in size
Conditions: KeratinoSens HaCaT ARE cells viability, CellTiter-Fluor, 24 h; series mostly up to 92.4 µM
Description: U.S. Tox21 Program National Center for Advancing Translational Sciences [NCATS] Division of Preclinical Innovation [DPI] U.S. Environmental Protection Agency [EPA] National Institutes of Environmental Health Sciences [NIEHS] National Toxicology Program [NTP] U.S. Food and Drug Administration [FDA] Tox21 Assay Overview: Oxidative stress has been implicated in the pathogenesis of a variety of diseases ranging from cancer to neurodegeneration. The antioxidant response element (ARE) signaling pathway plays an important role in the amelioration of oxidative stress. The KeratinoSens (Givaudan, Switzerland) is an in vitro test method which quantifies luciferase induction as a measure of activation of Keap1-Nrf2-antioxidationt/electrophile response element (ARE) dependant pathway in HaCaT human keratinocytes stably transfected with a selectable plasmid. The KeratinoSens assay is a cell-based assay with a reporter cell line to detect potential skin sensitizers by their ability to induce the Nrf2/ARE-response. The activation of the report gene under culture conditions can be detected by ONE-Glo Luciferase Assay System (Promega, Madison, WI). This cell line has been used to screen the Tox21 10K compound library to identify agonists that induce oxidative stress. The cytotoxicity of the Tox21 compound library against the KS-ARE cell line was tested in parallel by measuring the cell viability using CellTiter- Fluor assay system (Promega, Madison, WI) in the same wells.
Tox21 Assay Protocol Summary: HaCaT derived cell line KeratinoSens were dispensed at 1,500 cells/5uL/well in 1536-well white wall/solid bottom plates using a Multidrop Combi (ThermoFisher Scientific, Waltham, MA) dispenser. After the assay plates were incubated at 37 C/5% CO2 for 5 h, 23 nL of compounds dissolved in DMSO, positive controls or DMSO only was transferred to the assay plate by a pintool workstation (Kalypsys, San Diego, CA). The plates were incubated at 37 C/5% CO2 for 23 h, followed by addition of 1uL/well of CellTiter-Fluor reagent into the assay plates using a Flying Reagent Dispenser (Aurora Discovery, San Diego, CA) for cell viability readout that measures cytotoxicity. After 1 h incubation at 37 C/5% CO2 the fluorescence intensity was measured using a ViewLux (PerkinElmer, Shelton, CT) plate reader.

SMILES	Potency
CC(=O)Oc1ccc(C(c2ccc(OC(C)=O)cc2)c2ccccn2)cc1	inactive
Cc1ncc([N+](=O)[O-])n1CCO	inactive
CN/C(=C\[N+](=O)[O-])NCCSCc1csc(CN(C)C)n1	inactive
COCCc1ccc(OCC(O)CNC(C)C)cc1 (stereo not given)	inactive
CC(=O)OCC(=O)[C@@]12N=C(C)O[C@@H]1C[C@H]1[C@@H]3CCC4=CC(=O)C=C[C@]4(C)[C@H]3[C@@H](O)C[C@@]12C	inactive
CC(=O)c1ccccn1	inactive
CC(O)COc1ccccc1 (stereo not given)	inactive
Cc1cccc2ccccc12	inactive
Cc1cc(=O)oc2cc(O)ccc12	inactive
O=C(O)CS	inactive
CCCC(CCC)C(=O)O	inactive
O=C1CCC(N2C(=O)c3ccccc3C2=O)C(=O)N1 (stereo not given)	inactive
c1ccc2c(c1)Cc1ccccc1-2	inactive
C=C(C)C(=O)OCCCCCC	inactive
CC(=O)Oc1ccc(C)cc1	inactive
Clc1ccc(Sc2cc(Cl)c(Cl)cc2Cl)cc1	inactive
Nc1ncn([C@@H]2O[C@H](CO)[C@@H](O)[C@H]2O)c(=O)n1	inactive
CC(=O)Nc1cccc(O)c1	inactive
CC1=CC(C)(C)Nc2ccccc21	inactive
FC(F)(F)c1ccc(Cl)c(Cl)c1	inactive

SMILES	Potency
Cc1occc(=O)c1O	inactive
CN(C)C(=O)Nc1ccc(Cl)c(Cl)c1	inactive
CCCC(O)C(CC)CO (stereo not given)	inactive
CCO[Si](CCCNC(N)=O)(OCC)OCC	inactive
O=C(OCc1ccccc1)c1ccc(O)cc1	inactive
Clc1ccccn1	inactive
c1ccc2scnc2c1	inactive
CCOC(=O)C(C#N)=C(c1ccccc1)c1ccccc1	inactive
CC1(C)S[C@@H]2[C@H](NC(=O)[C@H](N)c3ccccc3)C(=O)N2[C@H]1C(=O)O	inactive
O=NO	inactive
CC(O)CO (stereo not given)	inactive
NC(N)=S	inactive
CCN(CC)CCOC(=O)c1ccc(N)cc1	inactive
CCn1c2ccccc2c2cc(N)ccc21	inactive
CC(=O)OCC(COC(C)=O)OC(C)=O	inactive
CCCCCCCC(=O)OC	inactive
O=S(=O)(O)NC1CCCCC1	inactive
C=CCOC(=O)CC(C)C	inactive
Cc1cc(C(C)(C)C)c(O)c(C(C)(C)C)c1	inactive
C[Si](O[Si](C)(C)C)O[Si](C)(C)C	inactive
